SENP8 block-1 = SENP8 (human) protease inhibition; inhibition, % at 20 µM; recombinant SENP8, Nedd8 substrate fluorescence; 360,000 tested, 0.64% active; Q96LD8; in the data active means inhibition mostly above about 40%, no sharp cut-off; inactive means mostly below about 27%
Target sequence (Q96LD8 whole entry, looked up): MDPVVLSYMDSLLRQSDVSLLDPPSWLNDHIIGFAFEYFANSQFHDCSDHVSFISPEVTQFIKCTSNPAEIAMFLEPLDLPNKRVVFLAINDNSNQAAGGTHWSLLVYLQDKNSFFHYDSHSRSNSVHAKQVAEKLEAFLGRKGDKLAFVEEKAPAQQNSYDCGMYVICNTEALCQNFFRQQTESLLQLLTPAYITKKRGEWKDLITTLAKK
SENP7 block = SENP7 protease inhibition; Q9BQF6; recombinant SENP7, Z-RLRGG-aminoluciferin luminescence, 40 min; inhibition, % at 5 µM; 330,000 tested, 1.5% active; AID 434973;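 active means inhibition above about 50% at the single test dose, limit read from the data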;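 further: plate controls were DMSO with enzyme for no effect and no enzyme buffer wells for full effect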
SENP6 inh = blocks the human protease SENP6 | AID 2599 | Q9GZR1 | 330,000 tested, 1.8% active | inhibition, % at 10 µM | Recombinant SENP6 catalytic domain, aminoluciferin luminescence;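 active means inhibition above about 50% at the single tested dose, limit read from the data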;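 further: plate controls were DMSO wells with enzyme for no effect and DMSO wells lacking enzyme for full effect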
C8 TRAIL sens = caspase-8 TRAIL sensitization | 360,000 tested, 1% active | inhibition (viability loss, TRAIL sensitization), % at 10 µM | NB7+C8 cells + TRAIL, ATPlite viability luminescence;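 active means compounds causing at least 50% loss of cell viability in the single-dose screen, relative to plate controls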
SENP8 block-2 = SENP8 protease inhibition. Q96LD8. purified SENP8, Z-RLRGG-aminoluciferin cleavage, luminescence. inhibition, % at 10 µM. 330,000 tested, 1.2% active. AID 2540; in the data active means inhibition above about 50%
PPC-1+TRAIL kill = compounds killing PPC-1 cancer cells with TRAIL present (potentiator screen, no TRAIL-free arm); PPC-1 cells + TRAIL, ATPLite viability luminescence; cell killing (% activity), % at 4 µM or 5 µM; 220,000 tested, 0.41% active; AID 1443;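 active means cell killing above 50% in the first pass at 4 µM, then a duplicate retest at 5 µM averaging 50% or more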;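 further: plate controls were cells with TRAIL plus DMSO for no effect and medium-only wells lacking cells for full effect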
SENP8 confirm = human SENP8 inhibition, confirmed; shares compounds with SENP7 block; Recombinant SENP8, Z-RLRGG-aminoluciferin luminescence, 60 min; inhibition, % at 12.5 µM; 6,200 tested, 40% active; AID 488912;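 active means mean inhibition across replicates above about 50%, limit read from the data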
SENP6 confirm = human SENP6 inhibition, confirmed; recombinant SENP6, Z-RLRGG-aminoluciferin luminescence; shares compounds with SENP7 block; inhibition, % at 12.5 µM; 6,200 tested, 58% active
SENP7 confirm = human SENP7 inhibition, confirmed. inhibition, % at 12.5 µM. recombinant SENP7, Z-RLRGG-aminoluciferin luminescence, 40 min. AID 488917. 6,200 tested, 69% active. shares compounds with SENP7 block
Casp3 select = inhibits human caspase-3 in SENP selectivity test; purified caspase-3, Z-DEVD-aminoluciferin luminescence, 60 min; shares compounds with SENP7 block; inhibition, % at 12.5 µM; 6,200 tested, 60% active;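 active means mean inhibition above about 50%, limit read from the data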;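 further: plate controls were enzyme with DMSO for no effect and wells without caspase-3 for full effect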
Target sequence (P42574 28-227 limits assumed): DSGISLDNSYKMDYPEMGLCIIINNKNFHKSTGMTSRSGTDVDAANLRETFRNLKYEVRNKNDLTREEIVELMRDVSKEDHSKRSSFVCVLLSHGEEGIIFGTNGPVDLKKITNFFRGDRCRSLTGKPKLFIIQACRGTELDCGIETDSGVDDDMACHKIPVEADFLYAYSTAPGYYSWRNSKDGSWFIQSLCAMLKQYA
SENP luc ctr = luminescence interference (SENP counter-screen); shares compounds with SENP7 block; Pre-incubated SENP8/Z-RLRGG-aminoluciferin, luciferase luminescence interference; inhibition, % at 12.5 µM; 6,200 tested, 39% active; AID 488919;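 active means mean inhibition above about 50% when retested at one dose, limit read from the data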;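 further: plate controls were DMSO wells with completed reaction for no effect and substrate without enzyme for full effect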
* = called active by the depositor. Most compounds without a hit are left out; they make up all but 3% or so of the library.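 How the source made its calls, unless noted: active means mean inhibition above about 50% in the one-dose retest (limit read from the data); inactive means the rest.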

Results for Oc1c(C=NCc2ccncc2)sc2ccccc12 ?
SENP7 block: 2; SENP6 inh: 7; SENP8 block-2: 13; PPC-1+TRAIL kill: 5

How did CCCN1CCN(C(=O)c2cc3c(s2)-c2ccccc2OC3)CC1 do in these assays?
SENP8 block-1: -424; SENP7 block: 56*; SENP6 inh: 71*; C8 TRAIL sens: 0; SENP8 block-2: 65*; SENP8 confirm: 80*; SENP6 confirm: 80*; SENP7 confirm: 92*; Casp3 select: 84*; SENP luc ctr: 79*

Results for N#CCc1nn(-c2ccc(F)cc2)c(N)c1C#N ?
SENP8 block-1: -16; SENP7 block: 6; SENP6 inh: -23; C8 TRAIL sens: 33; SENP8 block-2: -1; PPC-1+TRAIL kill: 30

How did O=C(O)c1cccc(OCc2ccccc2Cl)c1 do in these assays?
SENP8 block-1: 8; SENP7 block: 75*; SENP6 inh: 94*; C8 TRAIL sens: -4; SENP8 block-2: 79*; PPC-1+TRAIL kill: 4; SENP8 confirm: 86*; SENP6 confirm: 86*; SENP7 confirm: 97*; Casp3 select: 82*; SENP luc ctr: 89*

What do the screens show for `COc1ccc2oc(=O)c(C(=O)Nc3ccccc3O)cc2c1`?
SENP8 block-1: 32; SENP7 block: 95*; SENP6 inh: 77*; C8 TRAIL sens: 25; SENP8 block-2: 75*; PPC-1+TRAIL kill: 14; SENP8 confirm: 61*; SENP6 confirm: 78*; SENP7 confirm: 94*; Casp3 select: 74*; SENP luc ctr: 21

Results for CC(C)CC(=O)Nc1c(C(=O)N2CCN(Cc3ccccc3)CC2)oc2ccccc12 ?
SENP8 block-1: 5; SENP7 block: -2; SENP6 inh: 20; C8 TRAIL sens: -1; SENP8 block-2: 7

What do the screens show for `CN1CCN(c2ccc(NC(=O)c3cccc(OCc4ccccc4)c3)cc2)CC1`?
SENP8 block-1: 28; SENP7 block: 29; SENP6 inh: 59*; C8 TRAIL sens: 8; SENP8 block-2: 21; PPC-1+TRAIL kill: 31; SENP8 confirm: 23; SENP6 confirm: 11; SENP7 confirm: 23; Casp3 select: 15; SENP luc ctr: 4

What do the screens show for `O=C(Nc1nc2ccccc2s1)c1ccc([N+](=O)[O-])o1`?
SENP8 block-1: 6; SENP7 block: 60*; SENP6 inh: 76*; C8 TRAIL sens: 16; SENP8 block-2: 50*; SENP8 confirm: -28; SENP6 confirm: -20; SENP7 confirm: -6; Casp3 select: -6; SENP luc ctr: -6

Results for CCC(=O)Nc1ccc(NC(=O)c2ccc3c(c2)OCO3)cc1 ?
SENP8 block-1: 18; SENP7 block: 15; SENP6 inh: 30; C8 TRAIL sens: 7; SENP8 block-2: 4; PPC-1+TRAIL kill: 14

Results for COc1ccc(-c2cc(=O)c3ccccc3s2)cc1 ?
SENP8 block-1: -8; SENP7 block: -9; SENP6 inh: 93*; C8 TRAIL sens: 54*; SENP8 block-2: 84*; PPC-1+TRAIL kill: 41; SENP8 confirm: 60*; SENP6 confirm: 91*; SENP7 confirm: 99*; Casp3 select: 82*; SENP luc ctr: 59*

Results for COc1ccc(CCNC(=O)C(NS(=O)(=O)c2cccc3nsnc23)C(C)C)cc1OC (centres undefined) ?
SENP8 block-1: 7; SENP7 block: 1; SENP6 inh: 14; C8 TRAIL sens: 2; SENP8 block-2: 6

Source: PubChem BioAssay
